Publication PMC4336329 (PLoS ONE, 2015)
The campaign covered roughly 310,000 compounds. About 14,000 (4.5%) showed an effect of 50% or more. Effects have a minus sign here. Only a selection was taken, and strong results are over-represented in it overall.

biological target: human ether-à-go-go-related gene (hERG) potassium channel (human, UniProt Q12809); assay: primary screen, population patch clamp on CHO cells stably expressing hERG; higher = less effect of the substance
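Further: peak tail current of the secondary pulse compared with the same well before compound.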

human ether-à-go-go-related gene (hERG) potassium channel, sequence (Q12809 whole entry, looked up): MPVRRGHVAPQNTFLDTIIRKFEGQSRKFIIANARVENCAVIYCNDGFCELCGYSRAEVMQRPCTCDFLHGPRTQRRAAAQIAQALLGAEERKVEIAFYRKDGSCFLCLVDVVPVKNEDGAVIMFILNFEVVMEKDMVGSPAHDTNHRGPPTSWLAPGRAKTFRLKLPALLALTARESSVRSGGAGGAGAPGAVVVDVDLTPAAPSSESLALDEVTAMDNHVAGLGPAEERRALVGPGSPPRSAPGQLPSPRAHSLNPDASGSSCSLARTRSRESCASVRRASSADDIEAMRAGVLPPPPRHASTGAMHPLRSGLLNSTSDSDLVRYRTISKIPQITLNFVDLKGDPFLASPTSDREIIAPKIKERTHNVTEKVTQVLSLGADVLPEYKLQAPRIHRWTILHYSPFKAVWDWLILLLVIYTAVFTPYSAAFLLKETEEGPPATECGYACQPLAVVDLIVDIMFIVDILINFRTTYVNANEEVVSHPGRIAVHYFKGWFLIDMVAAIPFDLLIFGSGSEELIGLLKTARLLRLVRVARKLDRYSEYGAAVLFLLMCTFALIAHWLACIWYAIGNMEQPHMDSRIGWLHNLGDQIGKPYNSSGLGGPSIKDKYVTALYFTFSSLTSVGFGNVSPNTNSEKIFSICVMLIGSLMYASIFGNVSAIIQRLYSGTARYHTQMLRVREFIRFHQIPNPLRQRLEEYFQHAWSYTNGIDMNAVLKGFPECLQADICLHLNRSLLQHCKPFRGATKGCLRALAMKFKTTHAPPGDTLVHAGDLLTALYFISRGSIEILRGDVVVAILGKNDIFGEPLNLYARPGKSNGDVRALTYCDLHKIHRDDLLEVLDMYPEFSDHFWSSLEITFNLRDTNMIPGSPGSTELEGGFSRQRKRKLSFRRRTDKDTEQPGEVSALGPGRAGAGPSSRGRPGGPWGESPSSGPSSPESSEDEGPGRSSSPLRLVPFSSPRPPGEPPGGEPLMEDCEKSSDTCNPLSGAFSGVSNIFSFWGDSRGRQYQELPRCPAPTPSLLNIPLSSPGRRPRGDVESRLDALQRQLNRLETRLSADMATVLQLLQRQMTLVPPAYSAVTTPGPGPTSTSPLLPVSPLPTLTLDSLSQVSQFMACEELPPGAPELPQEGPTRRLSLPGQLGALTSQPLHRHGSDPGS

Compound | hERG current change (%, negative = inhibition) at 10uM
c1ccc2nc3c(nc2c1)OCC1CCCCN31 (stereo not shown) | -14.2%
Cn1nc([N+](=O)[O-])nc1Oc1ccccc1C(=O)N1CCOCC1 | 17.4%
COc1ccc(-n2nc(C(=O)NCC(=O)NCc3ccco3)c3ccccc3c2=O)c(OC)c1 | 11.3%
O=C(Nc1nnc(-c2cccs2)o1)c1cccc(F)c1 | 11.8%
CC(=O)N1N=C(c2cccc(NS(C)(=O)=O)c2)CC1c1ccc2c(c1)OCO2 (stereo not shown) | -59.2%
CC(C)(C)c1cc(-c2n[nH]c(=S)n2-c2ccc(Cl)cc2)n[nH]1 | 17.3%
CNC(=O)COC(=O)CCC(=O)c1ccc(Cl)cc1 | 7.45%
O=C(c1ccc(Cl)cc1)C1CCN(C(=O)NC2CCCCC2)CC1 | -6.29%
Cn1ccnc1SCC(=O)Nc1nc2c(F)c(F)c(F)cc2s1 | 11.3%
Cc1c(Cl)cccc1NC(=S)NC(=O)c1cncc(Br)c1 | 17.6%
Cc1ccc(CO/N=C/C2=C(Cl)c3ccccc3CC2)cc1 | 16.8%
CCOC(=O)Cc1csc(NC(=O)Cc2ccc(C)cc2)n1 | -18%
CCCCCCNC(=O)c1c(O)c2ccccc2[nH]c1=O | 19.9%
Cc1cccc(NC(=O)c2cc(C)nc3ccccc23)c1 | 14.7%
Cc1n[nH]c(C)c1Sc1ccccc1N=Cc1cc(Cl)cc([N+](=O)[O-])c1O | -10.9%
CN(C)S(=O)(=O)c1cccc(NC(=O)c2cc3ccccc3o2)c1 | -13.7%
Cc1ccc(-c2nnc(OCc3nc4ccccc4n3C)c3ccccc23)cc1 | -12%
CN(C)S(=O)(=O)c1ccc(C(=O)NCC(=O)N/N=C/c2ccccc2Cl)cc1 | 5.43%
Cc1cccc(C(=O)NCC(=O)NC(C)CCc2ccccc2)c1 (stereo not shown) | -0.165%
Cc1cccc(OCC(O)CN2C(C)(C)CC(O)CC2(C)C)c1C (stereo not shown) | -51.3%
COc1ccc(NC(=O)CCSc2ccc3ccccc3n2)cc1 | -11.7%
CCOc1cc(/C=N/NC(=O)c2ccncc2)ccc1OS(C)(=O)=O | -3.33%
CCOC(=O)c1c(NC(C)=O)sc2c(OCCN(CC)CC)c(Br)ccc12 | -54.8%

Compound | hERG current change (%, negative = inhibition) at 10uM
CCOC(=O)C1(Cc2ccc(Cl)cc2)CCN(Cc2ccon2)CC1 | -49.5%
Cc1ccccc1-c1nc(CN2CCC(C(=O)NCCN3CCOCC3)CC2)c(C)o1 | -11.4%
Cc1cc(C)c(NC(=S)N(CCc2ccncc2)C(C)C)c(C)c1 | -8.82%
CCOC(=O)C1=C(C)N=C2SCCC(=O)N2C1c1cccs1 (stereo not shown) | -10.2%
O=C(NCCCN1CCc2ccccc2C1)C1CCN(c2nnc(-n3cccc3)s2)CC1 | -55.6%
Cc1ccc[n+](CC(=O)Nc2ccc([N+](=O)[O-])cc2)c1.[Cl-] | 10.9%
O=c1[nH]c(=O)n(CCC2=CCCCC2)c(O)c1/C=N/N1CCOCC1 | -21.6%
Cc1onc(-c2ccccc2)c1C(=O)OCCOc1ccc([N+](=O)[O-])cc1[N+](=O)[O-] | -17.9%
O=c1cc(-c2ccccc2)[nH]c2ccccc12 | -11.4%
FC(F)Oc1ccc(NC(=S)NCc2nc3ccccc3[nH]2)cc1 | -79.2%
C/C=C/c1ccc(OCCCCOc2ccc(OC)cc2)c(OC)c1 | -7.09%
O=S(=O)(N1CCOCC1)N1CCN(c2ccccc2F)CC1 | -8.17%
CCc1ccc(C(=O)CN(C#N)c2nc(C)cc(C)n2)cc1 | -75.6%
COc1ccc(C(C)=O)cc1COC(=O)c1ccc(C)c(S(=O)(=O)N2CCOCC2)c1 | -19.8%
COc1ccc(/C=N/OCC(=O)NC(c2ccccc2)c2ccccc2)c(OC)c1 | -35.1%
O=C(C1CCCN(S(=O)(=O)c2cc(Cl)ccc2Cl)C1)N1CCCCCC1 (stereo not shown) | -62.4%
O=C(Nc1nc2ccccc2n1CCN1CCCC1)C1CCCCC1 | -58.6%
COc1ccc(/C=c2/sc3nc(-c4ccccc4)c(-c4ccccc4)n3c2=O)cc1 | -13.9%
C[n+]1cccc(C2C(C#N)=C(N)Oc3c2ccc2ccccc32)c1.[I-] (stereo not shown) | 13.7%
CN1CCN(C(CNS(=O)(=O)c2cccs2)c2cccnc2)CC1 (stereo not shown) | -21.4%
COc1ccc(N2CCN(C(=O)CSc3nnnn3C3CC3)CC2)cc1 | -13.6%
CC[C@H](C)[C@@H](NC(=O)O[C@@H]1C(=O)c2cc(OC)ccc2O[C@H]1c1ccc(OC)c(Br)c1)C(=O)OC | -1.62%
O=C(O)Cc1cn(Cc2cccc(Cl)c2)c2ccccc12 | 12.6%
